# Measured values taken from PubChem BioAssay (NCATS).
# Records with an inconclusive call do not appear. Active and inactive are the calls of the source. The call rests on the fitted dose curve; in most records, active means well fitted inhibition curve with a large enough effect; inconclusive means small, poorly fitted or top-dose-only effect; inactive means flat fitted curve, though single readings scatter.
# System: CRL-7250
# Test: qHTS assay to identify novel small-molecules to repurpose for Merkel cell carcinoma treatment (AID 1296009); further: nearly all actives have a fitted effect of over 60% in size
# Details: MCC and control cell lines, CellTiter-Glo viability, 72 h; series mostly up to 92 µM; activity change, negative = cytotoxicity: at the top concentration
# Method in brief: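 Cells were treated for 72 hr at 37 degree celsius with compounds in 8- or 11-point dose response. Viability was read by CellTiter-Glo luminescence, normalized to no-cell (cytotoxicity) and DMSO controls.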
row,Compound,outcome
1,CC(C)=CCC[C@](C)(O[C@@H]1O[C@H](CO[C@@H]2OC[C@@H](O)[C@H](O)[C@H]2O)[C@@H](O)[C@H](O)[C@H]1O)[C@H]1CC[C@]2(C)[C@@H]1[C@H](O)C[C@@H]1[C@@]3(C)CC[C@H](O[C@@H]4O[C@H](CO)[C@@H](O)[C@H](O)[C@H]4O[C@@H]4O[C@H](CO)[C@@H](O)[C@H](O)[C@H]4O)C(C)(C)[C@@H]3CC[C@]12C,inactive [at 17.4 µM]
2,CC1(C)CC2C(O)C3=C(CC(C)(O)C2C1)C(=O)OC3 (centres undefined),inactive
3,CC(C)(C)NS(=O)(=O)c1cncc(-c2cc(F)c3nc(N)nn3c2)c1,inactive
4,COc1ccncc1C(=O)NC(=O)Nc1ccc(-c2ccccc2)c(C(F)(F)F)c1,inactive
5,O=C(O[C@H]1[C@@H]2C[C@@H]3OC[C@@](O)([C@H]2[C@H](O[C@@H]2O[C@H](CO)[C@@H](O)[C@H](O)[C@H]2O)O3)[C@@H]1O)c1ccccc1,inactive [at 17.4 µM]
6,C=CC1(C)CC(OC(=O)C(=C)C(O)COC(C)=O)C(C(=C)C(=O)OC)C(O)C1C(=C)CO (centres undefined),inactive [at 17.4 µM]
7,CC1(C)CC[C@]2(C(=O)O)CC[C@]3(C)C(=CCC4[C@@]5(C)C[C@@H](O)[C@H](O)C(C)(C)C5CC[C@]43C)C2C1 (some centres undefined),inactive [at 17.4 µM]
8,COc1c(CCC(=O)O)cccc1O[C@@H]1O[C@H](CO)[C@@H](O)[C@H](O)[C@H]1O,inactive
9,CCOC(=O)CSc1nc2c(sc3ccccc32)c(=O)n1CCCN1CCCC1,inactive
10,CC(C)=CCCC1(C)Oc2cc3c(c4c2C2C(O4)C(C)(O)CCC21)CN(C(CCC(=O)O)C(=O)O)C3=O (centres undefined),inactive [at 17.4 µM]
11,Cc1ccc(Nc2nnc(-c3ccc([N+](=O)[O-])cc3)o2)cc1Cl,inactive
12,CN1CCN(C2=Nc3ccccc3Nc3ccc(OS(=O)(=O)C(F)(F)F)cc32)CC1,inactive
13,CC1(C)CC[C@]2(C(=O)O[C@@H]3O[C@H](CO)[C@@H](O)[C@H](O)[C@H]3O)CC[C@]3(C)C(=CCC4[C@@]5(C)C[C@@H](O)[C@H](O)C(C)(C)C5[C@H](O)C[C@]43C)[C@@H]2[C@@H]1O (some centres undefined),inactive [at 17.4 µM]
14,On1ncc(C2CCNCC2)c1-c1cccc(-c2ccccc2)c1,inactive
15,COc1cc(O)cc(C)c1C(=O)OC1C(CO)OC(n2ccc(=O)[nH]c2=O)C1OC(C)=O (centres undefined),inactive [at 17.4 µM]
16,CC12CCC(=O)C=C1C(O)CC1C2C(O)CC2(C)C1CC[C@]2(O)C(=O)CO (some centres undefined),inactive [at 9.27 µM]
17,CNC(C)C(=O)NC(C(=O)N1CCCC1C(=O)Nc1cccc2ncccc12)C(C)C (centres undefined),inactive
18,CCOc1ncc(S(=O)(=O)N2CCN(CC)CC2)cc1-c1nc2c(CC)n(CCOC)nc2c(=O)[nH]1,inactive
19,COc1c2c(c(C)c3c1C(=O)OC3)OC1(C)CC(O)C34OC(OC)(OC3(C)C)C(O)CC4(C)C1C2 (centres undefined),inactive [at 17.4 µM]
20,CC1(C)CCC(C)(C)c2cc3c(cc21)Sc1ccccc1N=C3c1ccc(C(=O)O)cc1,inactive

row,Compound,outcome
1,CC(=O)O[C@H]1C[C@@]2(C)[C@@H](C[C@@H](O)[C@H]3[C@@]4(C)CC[C@@H](O)[C@@H](C)[C@@H]4CC[C@@]32C)/C1=C(\CCC=C(C)C)C(=O)O,inactive
2,O=C1NC(Cc2c[nH]c3ccccc23)C(=O)NC1Cc1cnc[nH]1 (centres undefined),inactive
3,CCc1cc(CC[C@]2(C3CCCC3)CC(O)=C(Cc3nc4nc(C)cc(C)n4n3)C(=O)O2)cc(CC)n1,inactive
4,NC(=O)c1cccc2[nH]c(-c3ccc(C4CCCN4)cc3F)nc12 (centres undefined),inactive
5,NC(N)=NCCC[C@H](NC(=O)c1sccc1NS(=O)(=O)c1cccc2nsnc12)C(=O)O,inactive
6,COC1C=C([C@@H]2CC=C3[C@@]4(C)C(CC[C@]32C)[C@@]2(C)C=CC(=O)C(C)(C)C2C[C@H]4OC(C)=O)C(=O)O1 (some centres undefined),inactive [at 17.4 µM]
7,CC(=O)C=C=C1C(C)(C)CC(O[C@@H]2O[C@H](CO)[C@@H](O)[C@H](O)[C@H]2O)CC1(C)O (some centres undefined),inactive
8,COC(=O)C(CC1(O)c2ccccc2N2C(=O)C(C)(C)N(O)C21)n1cnc2ccccc2c1=O (centres undefined),inactive [at 17.4 µM]
9,COC1=Cc2c(nc3n(c2=O)C(C)C(=O)NC3(O)C(C)C)OC=C1 (centres undefined),inactive
10,COc1cc(C2c3cc(O)c(OC)cc3CC(CO)C2CO)ccc1O (centres undefined),inactive
11,COc1cc(C2Oc3c(OC)cc(CCCO)cc3C2CO)ccc1O (centres undefined),inactive
12,CC(C)(O)c1ccc2c(c1)ncn2-c1cccc(-c2ccccc2C#N)c1,inactive
13,CCC(C)/C=C(C)/C=C/C1=CC2=C(Cl)C(=O)C(C)(OC(C)=O)C(=O)C2=CN1C1CCCCN(C(CCC(N)=O)C(=O)O)C1=O (centres undefined),inactive [at 17.4 µM]
14,CCCCCCCOc1cc2c(cc1/C(C)=C/c1ccc(C(=O)O)cc1)C(C)(C)CCS2(=O)=O,inactive
15,Cc1ccc(-c2ccc3c(ccc4sc5c(c43)NC[C@@H](C)NC5=O)n2)cn1,inactive
16,CC12CCC3c4ccc(OC5OC(C(=O)O)C(O)C(O)C5O)cc4CCC3C1CCC2O (centres undefined),inactive
17,CC1CCC23COC(=O)C2=CC(O)CC3C1(C)CCC1=CC(=O)OC1O (centres undefined),inactive
18,C=C1C[C@]23C[C@H]1CC[C@H]2[C@]1(C)CCC[C@@](C)(C(=O)O)[C@H]1[C@@H]3C(=O)O,inactive
19,CC1CC=C2C1CC1(O)C(=O)CC2(C)C1(C)CO (centres undefined),inactive
